Results from PubChem BioAssay AID1839 (Johns Hopkins Ion Channel Center, 2009).
In all, about 2,400 compounds went through this assay and about 220 (9.2%) were called active. The list comes from a sample in which actives are over-represented; it also holds similar structures and randomly drawn compounds. Unmarked numbers belong to inactive results.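 Rule for the calls: active = signal change above the mean of dofetilide-free buffer controls plus 3 SD, so a positive margin; inactive = the rest.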

test: nonspecific flux effects in parental CHO-K1, confirmation, counter-screen for hERG block protection project, cell-based, CHO-K1 parental line, FluxOR thallium flux (AID 1839); conditions: CHO-K1 parental cells, FluxOR thallium flux fluorescence; at 10 µM;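 note: compounds applied alone with no dofetilide to cells lacking hERG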

Row | Structure (SMILES) | signal change vs control minus 3*SD hit threshold (margin above threshold, higher = more increase)
1 | O=C1CSC(=S)N1/N=C/c1cc(Br)ccc1O | -42.6%
2 | Cc1c(OC(C)C(=O)NCCN2CCOCC2)ccc2c3c(c(=O)oc12)CCC3 (stereo not drawn) | -28.3%
3 | CCOC(=O)c1c(NC(=S)NC)sc2c1CCCC2 | -11%
4 | CCC(C)(C)NC(=O)c1ccc(Sc2nncn2C)c([N+](=O)[O-])c1 | -27.2%
5 | CCOC(=O)C1=C(O)c2ccccc2C(=O)/C1=C\c1ccc(CC)cc1 | -14.9%
6 | CC1(C)Cc2c(sc3[nH]c(=S)n(Cc4ccccc4)c(=O)c23)CO1 | -22.2%
7 | Cc1onc(-c2ccccc2)c1C(=O)NC(=S)Nc1sc2c(c1C#N)CCC(C)C2 (stereo not drawn) | -18.7%
8 | O=C1C2C3C=CC(C4CC34)C2C(=O)N1/N=C/c1ccc(-c2ccc(F)cc2[N+](=O)[O-])o1 (stereo not drawn) | -30.5%
9 | CCc1cccc(C)c1NC(=O)C1=C(C(=O)O)CCCC1 | -33.6%
10 | CSc1nc(C)c(Cc2ccccc2)c(=O)[nH]1 | -30.6%
11 | C/C(=N\NC(N)=S)c1cccnc1 | -29.6%
12 | Cc1cccc(NC(=S)NC(=O)c2ccc(Br)o2)c1 | 9.1% (active)
13 | Cn1c(=S)[nH]c2scc(-c3cccs3)c2c1=O | 27.9% (active)
14 | CCOCCCn1c(=S)[nH]c2cc(C(=O)NCCOC)ccc2c1=O | -21.5%
15 | CC(C)N(Cc1ccccc1)C(=S)NC(=O)C1(C)CC1(Cl)Cl (stereo not drawn) | -9.7%
16 | COc1cccc(C(=O)NNC(=O)C(=O)Nc2ccc(C)cc2)c1 | 28.8% (active)
17 | O=c1c(-c2cccc3ccccc23)[n+]([O-])c2ccccc2n1O | -12.8%
18 | COc1ccc(C(=O)CC(=O)C(=O)Nc2ccc(C)c(Cl)c2)cc1 | -23%
19 | Cc1nc(-c2nc(-c3c(C(=O)NNC(=O)c4ccc(Cl)cc4)noc3C)cs2)cs1 | -33.4%
20 | Cc1ccc(C(=O)NNC(=S)NC(=O)c2ccc(Cl)cc2)cc1 | -46.2%
21 | CCn1c(SCC(N)=O)nc2sc3c(c2c1=O)CCCC3 | -14.4%
22 | O=C(NC(=S)Nc1ccccc1)c1csnn1 | 50.8% (active)
23 | Cc1[nH]n2c(=O)cc(C(C)(C)C)nc2c1-c1ccccc1 | -21.1%
24 | O=C1NC(=O)C2(COC(c3cccc([N+](=O)[O-])c3)OC2)S1 (stereo not drawn) | -28.4%

Row | Structure (SMILES) | signal change vs control minus 3*SD hit threshold (margin above threshold, higher = more increase)
25 | CCCn1c(SCC(N)=O)nc2c(c1=O)C1(CCCC1)Cc1ccccc1-2 | -7.7%
26 | CCOc1ccc2[nH]c(=O)c(CN(Cc3ccc(C)cc3)C(=O)N3CCCC3)cc2c1 | -28%
27 | O=C(O)/C=C/C(=O)Nc1ccc(OC(F)(F)F)cc1 | -22.2%
28 | O=c1c2cc(Br)ccc2nc(-c2ccc(Cl)cc2)n1O | 48.2% (active)
29 | CCC(C)(C)C1CCc2c(sc(NC(=O)c3ccccc3C(=O)O)c2C#N)C1 (stereo not drawn) | -7%
30 | O=C(NC(=S)Nc1nc(-c2ccccc2)cs1)c1ccco1 | -21.2%
31 | COc1ccc(-c2ccc(/C=N/NC(=O)c3cccnc3)o2)c([N+](=O)[O-])c1 | -34.4%
32 | Cn1cc([N+](=O)[O-])c(C(=O)N/N=C\c2c[nH]c3ccccc23)n1 | -27%
33 | CCC1(c2ccccc2)NC(=S)N(c2ccc(C)cc2)N1 (stereo not drawn) | 48.2% (active)
34 | CC(C)(C)NC(=O)C(=O)NNC(=O)COc1ccccc1 | -32.8%
35 | CCC1=NN(C(=O)c2ccc(Cl)cc2)C(O)(c2ccc(C)cc2)C1 (stereo not drawn) | -25.9%
36 | Cc1ccc(-c2nc3ccccc3c(=O)n2O)cc1 | -12.7%
37 | CC(=O)c1c(C)[nH]c(-c2ccccc2)nc1=S | -20.4%
38 | CC(=O)c1n[nH]nc1NC(=O)c1ccccc1 | -17.2%
39 | Cc1cc(S(=O)(=O)N2CCOCC2)ccc1OCC(=O)NCc1ccco1 | -27.2%
40 | O=C(Nc1nc2c(Br)cc(Br)cc2c(=O)s1)C1CCC1 | -21%
41 | O=c1ccc(N=Nc2ccccc2)ccc1O | 27.6% (active)
42 | S=c1nc(Cc2ccc(Cl)cc2)[nH]c2ccccc12 | 7.6% (active)
43 | CC1CN(S(=O)(=O)c2ccc(-c3nc4ccccc4s3)cc2)CC(C)O1 (stereo not drawn) | -8.4%
44 | CC(C)(C)C1(O)CC(C(F)(F)F)=NN1C(=O)Cc1ccc([N+](=O)[O-])cc1 (stereo not drawn) | -27%
45 | COc1ccc2nc(/N=C/c3c(C)[nH]n(-c4ccc(C)cc4C)c3=O)sc2c1 | 22.3% (active)
46 | O=c1c2ccccc2nc(-c2ccccc2)n1O | -24.1%
47 | C=CCn1c(SCC(N)=O)nc2scc(-c3ccc(C)o3)c2c1=O | -20.7%
48 | O=C(NC(=S)N1CCN(C/C=C/c2ccccc2)CC1)c1ccc(Cl)nc1 | -22.6%
